Laboratory results published in PubChem BioAssay.
Unmarked numbers belong to inactive results. Active and inactive are the calls of the source. Rule as the data show it, unless noted: active = inhibition above about 33%; inactive = the rest.

Columns and labels:
[1] = StAR promoter reporter inhibitors, counter-screen for LRH-1 inverse agonist project, cell-based, luminescence, high throughput (AID 651611; in the data active = inhibition above about 28%); conditions: StAR promoter luciferase reporter counterscreen, at 3.6 µM, hits give high values
[2] = molecular target: Nuclear receptor subfamily 5 group A member 2 (Homo sapiens) (UniProt O00482); test: NR5A2 activity suppression in reporter cells – cell-based, luminescence, confirmation (AID 651613; in the data active = inhibition above about 42%;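 also: HEK293T cells co-transfected with LRH-1 and StAR promoter luciferase reporter; 0% = vehicle wells and 100% = parental cells lacking receptor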); conditions: cell-based LRH-1 luciferase reporter, inverse agonism; at 3.6 µM; hits give high values
[3] = molecular target: Steroidogenic factor 1 (Homo sapiens) (UniProt Q13285); test: inverse agonism at SF1 nuclear receptor – cell-based, luminescence, high throughput, counter-screen for LRH-1 inverse agonist project (AID 651614; in the data active = inhibition above about 44%;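 also: cells cotransfected with StAR promoter reporter and SF1 expression vector; 0% = vehicle on cells with receptor and 100% = vehicle on cells lacking receptor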); conditions: cell-based SF1 luciferase reporter, at 3.6 µM, hits give high values
[4] = compounds suppressing VP16-driven luciferase signal – cell-based, luminescence, high throughput, counter-screen for LRH-1 inverse agonist project (AID 651615); conditions: Gal4-VP16 luciferase reporter cells, at 3.6 µM, hits give high values

Chain of Steroidogenic factor 1 (Homo sapiens) (Q13285 whole entry, looked up, the tested form may be a part): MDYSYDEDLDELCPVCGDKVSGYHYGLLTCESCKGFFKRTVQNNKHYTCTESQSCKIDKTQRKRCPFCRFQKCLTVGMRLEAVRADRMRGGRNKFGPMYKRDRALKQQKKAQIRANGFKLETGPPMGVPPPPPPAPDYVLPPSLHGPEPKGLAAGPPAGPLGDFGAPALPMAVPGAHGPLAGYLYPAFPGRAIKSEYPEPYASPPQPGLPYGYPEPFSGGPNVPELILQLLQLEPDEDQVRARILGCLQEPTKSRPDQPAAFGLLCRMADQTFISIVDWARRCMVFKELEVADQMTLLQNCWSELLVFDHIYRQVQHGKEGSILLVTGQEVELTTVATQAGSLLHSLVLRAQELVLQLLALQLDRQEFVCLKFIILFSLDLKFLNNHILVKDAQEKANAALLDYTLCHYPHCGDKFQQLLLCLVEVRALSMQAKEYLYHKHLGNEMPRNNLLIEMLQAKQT
Chain of Nuclear receptor subfamily 5 group A member 2 (Homo sapiens) (O00482 whole entry, looked up): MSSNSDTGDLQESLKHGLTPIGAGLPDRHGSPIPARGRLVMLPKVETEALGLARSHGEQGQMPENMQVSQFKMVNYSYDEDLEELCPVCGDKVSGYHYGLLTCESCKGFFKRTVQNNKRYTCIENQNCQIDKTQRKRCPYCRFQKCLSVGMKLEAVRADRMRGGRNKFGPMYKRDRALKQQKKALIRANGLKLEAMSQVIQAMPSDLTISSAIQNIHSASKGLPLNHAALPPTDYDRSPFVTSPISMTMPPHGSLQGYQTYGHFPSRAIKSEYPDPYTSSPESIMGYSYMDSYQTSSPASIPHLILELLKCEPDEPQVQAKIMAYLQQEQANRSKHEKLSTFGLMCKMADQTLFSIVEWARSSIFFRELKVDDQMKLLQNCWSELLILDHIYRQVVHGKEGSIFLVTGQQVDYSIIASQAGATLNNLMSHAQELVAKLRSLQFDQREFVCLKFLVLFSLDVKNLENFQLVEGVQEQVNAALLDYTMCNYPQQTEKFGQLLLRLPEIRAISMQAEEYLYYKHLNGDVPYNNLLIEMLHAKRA

Row | Compound | inhibition [1] | inhibition [2] | inhibition [3] | inhibition [4]
1 | Cc1cc2ncn(/N=C/c3ccc([N+](=O)[O-])s3)c2cc1C | 12.7% | 60% (active) | 58.6% (active) | -1.24%
2 | Cc1ccc(C(=O)N/N=C\c2ccc([N+](=O)[O-])o2)cn1 | 24.3% | 59% (active) | 57% (active) | 0.83%
3 | Cc1cc(N2CCN(C(=O)c3ccco3)CC2)n2nc(-c3cccc(F)c3)cc2n1 | 14.2% | 54.6% (active) | 60.6% (active) | -10.7%
4 | Cc1ccc(-c2nn3c(C)nnc3s2)cc1NC(=O)c1cccs1 | 17.1% | 67.5% (active) | 69.4% (active) | -15.2%
5 | CCC(=O)N1CCN(c2ccc(NC(=O)c3ccc([N+](=O)[O-])o3)cc2)CC1 | 17.6% | 78% (active) | 68.4% (active) | -25%
6 | C/C(=N\N1CCN(c2ccc(Cl)cc2)CC1)c1cccc([N+](=O)[O-])c1 | 12.5% | 15.8% | 21.2% | 8.61%
7 | CS(=O)(=O)N1CCN(c2ccccc2NC(=O)c2cc3ccccc3o2)CC1 | 26.4% | 47.5% (active) | 33.7% | -6.66%
8 | O=C(CSc1nnc(CNC(=O)c2ccccc2F)o1)Nc1ccc2c(c1)OCCO2 | 10.5% | 56.9% (active) | 51.6% (active) | -7.98%
9 | Nc1ccc(Nc2ccncc2[N+](=O)[O-])cc1 | 2.61% | 65.6% (active) | 61.9% (active) | 15.7%
10 | COc1ccc(S(=O)(=O)N2CCCN(CC(=O)Nc3ccc(OC)c(Cl)c3)CC2)cc1 | 17.7% | 65.8% (active) | 57.7% (active) | -5.36%
11 | c1ccc2c(c1)CC1(CCCC1)n1nnnc1-2 | 5.24% | 52.2% (active) | 42.5% | -5.69%
12 | O=C(CSc1ncccc1-c1nc2ccccc2[nH]1)Nc1ccc2c(c1)OCCO2 | -8.79% | -2.1% | 5.63% | -15.5%
13 | Oc1cccc(Nc2nc(N3CCOCC3)nc(N3CCOCC3)n2)c1 | 24.7% | 45% (active) | 21.6% | 21%
14 | CC(NC(=O)c1ccco1)C(c1cccs1)N1CCN(c2ccccc2)CC1 (stereo not drawn) | 6.91% | 34.9% | 34.2% | -0.25%
15 | O=C(C[C@H]1CC[C@@H]2[C@H](COC[C@H](O)CN2Cc2cccc(C(F)(F)F)c2)O1)NCCc1ccccc1 | 2.1% | 8.97% | 15.7% | 1.55%
16 | Cn1c2c(c(=O)n(C)c1=O)C(C(F)(F)F)(C(F)(F)F)N=C(CCC1CCCCC1)N2 | 29.6% (active) | 41.9% (active) | 49.6% (active) | 41.1% (active)
17 | COc1cccc(C(C)(O)c2nc(-c3cccc(C#N)c3)cs2)c1 (stereo not drawn) | 19.6% | 55.2% (active) | 49.4% (active) | 22.6%
18 | COc1ccc(NS(=O)(=O)c2cccc(NC(=O)c3ccc(Cl)nc3)c2)cc1 | 37.9% (active) | 63.3% (active) | 66% (active) | 55.4% (active)
19 | COC(=O)c1ccc(NC(=O)CSc2nc3ncccc3[nH]2)cc1 | -4.1% | 50.8% (active) | 52.6% (active) | -13.4%
20 | COc1ccc(NC(=O)CN2C(=O)NC3(CCCC3)C2=O)cc1Cl | 2.83% | 54.6% (active) | 60.6% (active) | -7.78%
21 | O=C(Nc1ccc(F)cc1)C(c1cc2ccccc2o1)N1CCN(c2cccc(C(F)(F)F)n2)CC1 (stereo not drawn) | 11% | 24.9% | 35.4% | 16.1%
22 | O=C(Nc1cc(-c2nc3ncccc3o2)ccc1Cl)c1ccc([N+](=O)[O-])o1 | 15.3% | 52.2% (active) | 53.2% (active) | -25.6%
23 | CCCOc1ccc(NC(=O)CC2C(=O)N(C)C(=S)N2Cc2ccc3c(c2)OCO3)cc1 (stereo not drawn) | 6.7% | 57.6% (active) | 53.2% (active) | 5.2%
24 | COc1ccc(CCNC(=O)COC(=O)Cc2ccccc2[N+](=O)[O-])cc1 | 8.86% | 65.5% (active) | 61.4% (active) | -6.51%
25 | Cc1cc(O)c(/C=N/Nc2cccc(Cl)c2)c(=O)o1 | -0.11% | 44.5% (active) | 24.6% | 56% (active)
26 | Cc1ccc(NC(=O)CN2CCC(NC(=O)C3CCCCC3)CC2)c(Br)c1 | 11.8% | 34% | 44.9% (active) | 7.56%
27 | COc1ccc(CNC(=O)c2sc(=O)n(Cc3ccc(-c4ccccc4)cc3)c2C)cc1OC | 26% | 37.7% | 42.5% | 31.6% (active)
